# PLAP activator: activators of human placental alkaline phosphatase | P05187 | 96,000 compounds, 1.2% hits | purified PLAP enzyme, luminescent substrate read-out; hits give high values | AID 696 | activation fold at 20 µM; in the data active means activation fold above about 2
# sEH inhibitor: soluble epoxide hydrolase (human) inhibition; AID 707; 91,000 compounds, 0.34% hits; P34913; inhibition, % at 2 µM; recombinant human sEH enzymatic activity assay; in the data active means inhibition above about 80%
# sEH act: activators of human soluble epoxide hydrolase | P34913 | purified human sEH enzymatic activity, activator screen | activation, % at 2 µM | 91,000 compounds, 0.04% hits; in the data active means activation above about 37%
# BAP1 block: human BAP1 deubiquitinase inhibition. Q92560. recombinant BAP1, Ub-AMC hydrolysis fluorescence kinetic; hits give low values. calls only at 20 µM. 72,000 compounds, 0.48% hits;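 active means activity remaining at or below 50% of control, provided the compound also passes the data quality filters; inactive means the rest, including low values that fail the filters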;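 further: 100% = DMSO wells rate and 0% = substrate alone blank rate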
# Target sequence (Q92560 whole entry, looked up): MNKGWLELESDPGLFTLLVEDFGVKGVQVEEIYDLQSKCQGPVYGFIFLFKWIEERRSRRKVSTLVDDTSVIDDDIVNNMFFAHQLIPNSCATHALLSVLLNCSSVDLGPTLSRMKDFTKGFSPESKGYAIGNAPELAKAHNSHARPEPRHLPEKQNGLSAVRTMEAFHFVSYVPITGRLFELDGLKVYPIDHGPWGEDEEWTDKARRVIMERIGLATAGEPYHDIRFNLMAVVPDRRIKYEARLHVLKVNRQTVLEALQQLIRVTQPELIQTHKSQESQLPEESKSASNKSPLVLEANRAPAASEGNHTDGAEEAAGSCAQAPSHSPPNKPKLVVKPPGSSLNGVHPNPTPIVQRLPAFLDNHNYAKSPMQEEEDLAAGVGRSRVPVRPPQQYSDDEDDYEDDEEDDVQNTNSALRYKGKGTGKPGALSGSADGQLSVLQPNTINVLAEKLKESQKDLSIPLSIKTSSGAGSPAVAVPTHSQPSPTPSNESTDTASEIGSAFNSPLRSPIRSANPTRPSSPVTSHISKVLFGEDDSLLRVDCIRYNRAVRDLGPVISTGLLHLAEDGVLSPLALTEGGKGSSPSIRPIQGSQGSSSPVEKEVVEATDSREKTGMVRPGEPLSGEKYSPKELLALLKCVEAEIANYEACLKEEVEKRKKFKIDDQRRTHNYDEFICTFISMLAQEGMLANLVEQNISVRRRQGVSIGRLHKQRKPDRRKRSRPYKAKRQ
# * = called active by the depositor; i = inactive; nt = no result given. Sampled rows, rich in hits. Any-hit rate of the full collection: about 1.3%.
SMILES,PLAP activator,sEH inhibitor,sEH act,BAP1 block
Cc1cccc2cc(CN(Cc3ccc(F)cc3)Cc3nnnn3C3CCCC3)c(=O)[nH]c12,1,5,-6,i
CCN1CCc2c(C#N)c(N3CCCCC3)nc(N3CCOCC3)c2C1,1.3,8,-8,nt
Cc1cc(C)cc(NC2=NC3(CCCCC3)N=C(N)N2)c1,2.7*,-5,3,i
Nc1[nH]nc2nc(N3CCCC3)nc(-c3ccccc3)c12,2*,nt,nt,i
CCn1c(SCC(=O)Nc2cc(C)on2)nnc1-c1ccc(S(=O)(=O)N2CCN(C)CC2)cc1,2*,-9,7,nt
Cc1ccc(NC(=O)N/C=C/c2ccco2)c(C)c1,2.4*,31,-29,nt
Cc1ccc(-c2nc3cc(NC(=O)C(C)C)ccc3o2)cc1,2.5*,-2,0,i
O=C(NC1CC1)C1CCN(Cc2cnn(-c3ccccc3)c2-n2cccc2)CC1,2*,9,-10,nt
O=C(O)CSc1nc2ccccc2[nH]1,0.9,9,-7,i
COc1ccc2nc(NC(=O)C(NS(=O)(=O)c3cccc4nsnc34)C(C)C)sc2c1 (stereo not given),2.1*,-4,3,nt
CC(=O)Nc1ccc2nc(NC(=O)c3ccc(S(=O)(=O)N4CCc5ccccc54)cc3)sc2c1,nt,nt,nt,i
Cc1ccc(CCNC(=O)C2CCCN(S(=O)(=O)c3cccc4nsnc34)C2)cc1 (stereo not given),1,83*,-83,i
Cc1ccc(CNC(=O)CSc2nc3n[nH]c(C)c3c(=N)n2-c2cccc(C)c2)cc1,2.5*,1,2,nt
CCCOc1ccccc1N/C(=N/c1nc(C)cc(C)n1)NC(=O)COc1ccc(OC)cc1,2.4*,16,-17,nt
CC(C)c1nc2ccc(NC(=O)C34CC5CC(CC(C5)C3)C4)cc2[nH]1,2*,5,-6,nt
CCC(C)c1ccc(NC(=O)C2CCN(c3ncccn3)CC2)cc1 (stereo not given),nt,99*,-99,nt
COc1ccc(-c2cc(C(F)(F)F)nc(SCC(=O)Nc3cc(C)on3)n2)cc1OC,1,-2,1,nt
CC1=Nc2cc(C)c(C)cc2NC(=O)C1,nt,nt,nt,i
COCc1cc(=O)[nH]c(Nc2nc3ccc(C)cc3o2)n1,1.8,-6,5,i
O=C(CSc1ncnc2nc[nH]c12)N1CCN(c2ccccc2)CC1,1.4,2,-3,i
CC[n+]1c(C)c2ccccc2c2ccccc21,nt,nt,nt,i
CCn1c(SCC(=O)NNC(=O)Cc2ccccc2)nnc1-c1ccccc1,2.4*,-2,5,nt
CCC(=O)Nc1cc(-c2nn(C)c(=O)c3ccccc23)ccc1N1CCOCC1,2*,-5,6,nt
Cc1cc(-c2ccccc2)nc(N2CCC(C(=O)NCc3ccccc3Cl)CC2)n1,nt,82*,-82,nt
COc1cccc(/C=N/NC(=O)c2ccc(-c3ccccc3)cc2)c1O,2.1*,-2,2,nt
SMILES,PLAP activator,sEH inhibitor,sEH act,BAP1 block
CCCCCCCCCC(=O)N/N=C(\C)c1cccnc1,nt,49,-48,nt
Cc1noc(C)c1S(=O)(=O)N(CC(=O)O)c1ccc2c(c1)OCO2,0.9,2,-3,i
CCCCn1c(CCn2nc(C)c(Br)c2C)n[nH]c1=S,2.1*,-6,8,nt
CSc1cccc(NC(=O)Nc2ccc(Cl)cc2)c1,1,82*,-82,nt
Cc1ccc(NC(=O)NCCCc2ccccc2)cc1,1,83*,-83,nt
COc1ccccc1NC(=O)c1nc[nH]c1C(=O)Nc1ccccc1OC,1.2,5,-4,nt
COc1ccc(-c2cc(-c3cc(OC)ccc3O)[nH]n2)cc1,2.3*,-6,2,nt
Cc1c(NC(=O)Cc2ccc(F)cc2)c(=O)n(-c2ccccc2)n1C,nt,nt,nt,i
O=C(CSc1nc2sc3c(c2c(=O)n1-c1ccccc1)CCC3)c1ccc2c(c1)OCCO2,nt,nt,nt,i
O=c1cc(-c2ccccc2)[nH]n1-c1nc2ccccc2[nH]1,2.1*,1,-2,i
N#C/C(=C(/O)CN1C(=O)c2ccccc2C1=O)c1nc2ccccc2[nH]1,2.1*,-7,6,i
CCCOC(=O)Nc1nc2ccccc2o1,1.9,4,-2,i
COc1ccc(C2C(C(=O)OC3CCCC3)=C(C)NC3=C2C(=O)CC(C)(C)C3)c(OC)c1OC (stereo not given),nt,nt,nt,i
Cc1ccc(CNC(=O)C2CCCN(S(=O)(=O)c3c(C)n[nH]c3C)C2)cc1 (stereo not given),2.3*,7,-7,nt
CCCc1nc(SCc2ccccc2Cl)n[nH]1,2.2*,-2,4,nt
COc1cc(OC)cc(-c2nnc(Nc3nc4c(F)cccc4s3)o2)c1,2.6*,-1,-1,nt
N=c1n(CCN2CCCCC2)c2ccccc2n1CC(O)c1cccc(Br)c1 (stereo not given),2*,1,-3,i
O=C(CN1C(=O)C2C3C=CC(C3)C2C1=O)Nc1nc2ccccc2[nH]1 (stereo not given),1.8,-2,1,nt
COc1cc(/C=N\Nc2nc3ccccc3o2)cc(OC)c1OC,nt,-4,10,nt
O=C(NCCC1=CCCCC1)C1CCN(c2nc3ccccc3o2)CC1,1.2,85*,-85,nt
O=C(Nc1nc(-c2ccccn2)cs1)c1sc2ccccc2c1Cl,nt,nt,nt,i
Cc1ccccc1NC(=O)c1ccc(C)c(S(=O)(=O)Nc2ccc(C(=O)O)cc2)c1,nt,nt,nt,i
Cc1ccc2nc3c(cc2c1)c(NC(=O)c1ccccn1)nn3CC(C)C,2.3*,-18,17,nt
CCCCOc1ccc(N2C(=O)CC(NCCc3ccc(S(N)(=O)=O)cc3)C2=O)cc1 (stereo not given),2.1*,-7,6,nt
CN(c1ccc(C(=O)N2CCN(Cc3ccc4c(c3)OCO4)CC2)cc1)S(=O)(=O)c1ccccc1,1.9,-4,3,nt
SMILES,PLAP activator,sEH inhibitor,sEH act,BAP1 block
Cc1cccc(N2CCN(CC(=O)Nc3nccs3)CC2)c1C,2.3*,-7,6,nt
CCOC(=O)Cc1csc(NC(=O)CN2C(=O)c3ccccc3S2(=O)=O)n1,2.3*,nt,nt,nt
N#C/C(=C(\O)Cc1ccccc1)c1nc2ccccc2[nH]1,0.9,3,0,nt
O=C1C2C3C=CC(CC3)C2C(=O)N1c1cccc(Cl)c1 (stereo not given),nt,nt,nt,i
Cc1ccccc1NC(=O)c1ccc(-c2ccc(Cl)cc2Cl)o1,1,-5,5,nt
O=C(N/N=C\c1ccc(Cl)s1)c1cccs1,0.9,94*,-94,nt
Cc1ccc(CSc2nc3ccncc3[nH]2)cc1,2.7*,-6,4,nt
Cc1csc(NC(=O)C(CC(C)C)NS(=O)(=O)c2ccc3c(c2)oc(=O)n3C)n1 (stereo not given),2.3*,nt,nt,i
CCOC(=O)c1cnc(SCC(=O)Nc2cc(OC)cc(OC)c2)nc1N,1,-13,11,i
CN1CCN(Cc2cc(COCc3ccccc3)c3cccnc3c2O)CC1,2.2*,2,-2,i
COc1ccc(C2C(C(=O)OCCOC(C)C)=C(C)NC3=C2C(=O)CC(C)(C)C3)c(OC)c1 (stereo not given),nt,nt,nt,i
